Measured values from PubChem BioAssay (Tox21).
Inconclusive results are not listed. Where a call stands in place of a potency, no number is given. Active and inactive are the calls of the source. Unless noted, calls come from the whole dose curve; as a rule, active = well fitted curve in the direction sought with a large enough effect in the repeat runs; inconclusive = weak or mixed curves; inactive = no such curve, though single readings can be large; an effect the other way counts as inactive or inconclusive.

How the values were obtained:
[1] = qHTS assay to identify small molecule antagonists of the sonic hedgehog signaling (Shh) pathway (AID 1259369; calls by dose curve; note: nearly all actives have a fitted effect of over 45% in size; note: potency is the fitted concentration of half-maximal effect)
Method in brief: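 Inhibition of Shh signalling is measured as reduced Gli1-response-element firefly luciferase output in an NIH/3T3-derived stable reporter clone stimulated with conditioned medium for 24hr.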

[2] = qHTS assay to identify small molecule agonists of the androgen receptor (AR) signaling pathway in the presence of an antagonist - cell viability counter screen (AID 1259379);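 note: MDA-kb2 human breast cancer cells carrying an MMTV luciferase reporter; series mostly up to about 92 µM; nearly all actives have a fitted effect of over 25% in size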
Method in brief: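 Fluorescence from CellTiter-Fluor, added after 15 hr and read 1 hr later, gave cell viability. Cells were MDA-kb2 exposed to compounds (15 concentrations) in the presence of 3.0uM nilutamide at 37C, 0% CO2.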

[3] = qHTS assay to identify small molecule agonists of the estrogen receptor beta (ER-beta) signaling pathway - cell viability counter screen (AID 1259380); note: nearly all actives have a fitted effect of over 30% in size; note: potency is the fitted concentration of half-maximal effect
Method in brief: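 Same-well viability counter screen. Cells: ER-beta-UAS-bla HEK293T, plated 6 hr before compound, in 2% charcoal-stripped FBS. Compound exposure 16 hr, 37C; viability by CellTiter-Glo luminescence after 30 min at room temperature.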

[4] = molecular target: Estrogen receptor (Homo sapiens) (UniProt P03372); experiment: qHTS assay to identify small molecule agonists of the estrogen receptor alpha (ER-alpha) signaling pathway in the presence of an antagonist (AID 1259383; calls by dose curve; note: nearly all actives have a fitted effect of over 15% in size; note: potency is the fitted concentration of half-maximal effect; for activation: top concentration of the series differs between compounds)
Method in brief: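 Cells are hormone-deprived for 5 days (charcoal-stripped FBS, no phenol red), plated for 24hr, spiked with 10.0nM ICI-182,780, then dosed at 15 concentrations. After 22hr at 37C, ONE-Glo luminescence reports ERE-luciferase activity.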

[5] = molecular target: Progesterone receptor (Homo sapiens) (UniProt P06401); experiment: qHTS assay to identify small molecule agonists of the progesterone receptor (PR) signaling pathway (AID 1346784; calls by dose curve; note: nearly all actives have a fitted effect of over 30% in size)
Method in brief: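 Agonist qHTS: compounds pinned onto 3,000 PR-UAS-bla HEK 293T cells per well in charcoal-stripped serum medium, 16hr at 37C, then beta-lactamase activity measured by LiveBLAzer FRET fluorescence after 2 hours at room temperature.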

[6] = molecular target: Progesterone receptor (Homo sapiens) (UniProt P06401); experiment: qHTS assay to identify small molecule antagonists of the progesterone receptor (PR) signaling pathway (AID 1346795; active = well fitted inhibition curve with a large enough effect in the signal ratio in the repeat runs, not every such curve was filed as active; the % refers to the signal ratio; note: potency is the fitted concentration of half-maximal effect)
Method in brief: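 Antagonist mode with agonist R5020 at 1 nM final and 16 hr incubation at 37C. Reporter was beta-lactamase driven by UAS in HEK293T (PR-UAS-bla), 2% charcoal-stripped serum; signal from LiveBLAzer FRET substrate, 2 hr at room temperature.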

[7] = qHTS assay to identify small molecule antagonists of the progesterone receptor (PR) signaling pathway - cell viability counter screen (AID 1346798); note: nearly all actives have a fitted effect of over 50% in size; note: potency is the fitted concentration of half-maximal effect
Method in brief: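 Cytotoxicity read as CellTiter-Glo luminescence (30 min, room temperature) in the same wells as the beta-lactamase readout. HEK293T PR-UAS-bla cells in charcoal-stripped 2% FBS received compound and R5020, then 16 h at 37C, 5% CO2.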

[8] = qHTS assay to identify small molecule agonists of the progesterone receptor (PR) signaling pathway - cell viability counter screen (AID 1346799; calls by dose curve; note: nearly all actives have a fitted effect of over 45% in size; note: potency is the fitted concentration of half-maximal effect)
Method in brief: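 Cytotoxicity measured by CellTiter-Glo luminescence (30 min, RT) in the same wells as the PR beta-lactamase agonist read. Those HEK293T cells had 16 h compound treatment at 37 C in 2% charcoal-stripped FBS medium.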

[9] = qHTS assay to identify small molecule antagonists of the TGF-beta/Smad signaling pathway - cell viability counter screen (AID 1346824); note: nearly all actives have a fitted effect of over 50% in size
Method in brief: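 Cytotoxicity counter-screen run in the same wells as the beta-lactamase Smad reporter read: CellTiter-Glo luminescence after 30 min at room temperature. HEK 293T SBE-bla cells had 5 hr compound exposure at 37 C with TGF-beta1 (0.25 ng/mL stock).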

[10] = qHTS assay to identify small molecule agonists of the TGF-beta/Smad signaling pathway - cell viability counter screen (AID 1346829); note: top concentration of the series differs between compounds; nearly all actives have a fitted effect of over 45% in size
Method in brief: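 Cytotoxicity counter screen: CellTiter-Glo luminescence (30 min, room temperature) measured in the SBE-bla HEK 293T reporter wells after 5 hr compound treatment at 37 C and the 2 hr substrate step.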

[11] = qHTS assay to identify small molecule agonists of the TGF-beta/Smad signaling pathway (AID 1346859; active = well fitted activation curve with a large enough effect in the signal ratio in the repeat runs, not every such curve was filed as active; the % refers to the signal ratio; note: series mostly up to about 77 µM)
Method in brief: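 Fluorescence (ex 405 nm; em 460 and 530 nm) was read 2 h after LiveBLAzer FRET substrate at RT. The preceding compound treatment of overnight-plated SBE-bla HEK293T cells lasted 5 h at 37 C.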

[12] = molecular target: Thyrotropin-releasing hormone receptor (Homo sapiens) (UniProt P34981); experiment: qHTS assay to identify small molecule antagonists of the thyrotropin-releasing hormone receptor (TRHR) signaling pathway (AID 1346877; active = well fitted inhibition curve with a large enough effect in the repeat runs, not every such curve was filed as active; note: series mostly up to about 51 µM)
Method in brief: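 Cells (TRHR-HEK293) are plated and kept 18 h at 37 °C/5% CO2. A calcium-sensitive dye is added for 2 h, compound follows for 5 min at room temperature, and TRH is then given at 1 nM final.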

[13] = molecular target: Estrogen receptor beta (Homo sapiens) (UniProt Q92731); experiment: qHTS assay to identify small molecule agonists of the estrogen receptor beta (ER-beta) signaling pathway (AID 1259377; active = well fitted activation curve with a large enough effect in the signal ratio in the repeat runs, not every such curve was filed as active; the % refers to the signal ratio)
Method in brief: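 Ratiometric beta-lactamase FRET read-out came after 2 h substrate loading at room temperature. It followed 16 h compound treatment at 37C of GripTite HEK293T cells carrying a UAS-bla reporter, plated in 2% charcoal-stripped FBS medium.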

[14] = molecular target: Estrogen receptor beta (Homo sapiens) (UniProt Q92731); experiment: qHTS assay to identify small molecule antagonists of the estrogen receptor beta (ER-beta) signaling pathway (AID 1259378; active = well fitted inhibition curve with a large enough effect in the signal ratio in the repeat runs, not every such curve was filed as active; the % refers to the signal ratio)
Method in brief: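 Antagonist mode: compounds added to beta-lactamase reporter HEK293T ER-beta-UAS cells stimulated with E2 (1nM final), 16 hr at 37C. LiveBLAzer B/G FRET substrate, 2 hours room temperature, fluorescence read-out.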

[15] = qHTS assay to identify small molecule agonists or antagonists of the thyroid stimulating hormone receptor (TSHR) signaling pathway - wild type cell line counter screen (AID 1259384; calls by dose curve)
Method in brief: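 Counter screen in untransfected Hek293: compounds (15-point titration, triplicate) plus phosphodiesterase inhibitor Ro20-1724 added after 18 h plating; 30 min RT. Intracellular cAMP via competitive d2/cryptate immunoassay, 1 h incubation.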

[16] = molecular target: Thyrotropin receptor (Homo sapiens) (UniProt P16473); experiment: qHTS assay to identify small molecule antagonists of the thyroid stimulating hormone receptor (TSHR) signaling pathway (AID 1259385; calls by dose curve; note: nearly all actives have a fitted effect of over 20% in size)
Method in brief: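 Antagonist mode: compound-treated TSHR-expressing HEK293 cells were stimulated with 1.5 ng/mL TSH (final) in presence of Ro20-1724 for 30 min at RT. HTRF cAMP detection after 1 h; each compound tested at 15 concentrations, triplicate.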

[17] = qHTS assay to identify small molecule agonists of the estrogen receptor alpha (ER-alpha) signaling pathway in the presence of an antagonist - cell viability counter screen (AID 1259386);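 note: cells exposed to compounds for 22 h at 37 °C before the viability read; nearly all actives have a fitted effect of over 30% in size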; note: potency is the fitted concentration of half-maximal effect
Method in brief: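 Cells are starved of estrogens for 5 days in charcoal-stripped serum, seeded for 24hr and co-treated with ICI-182,780 (10.0nM final) and test compounds. After 22hr at 37C, viability is read as CellTiter-Fluor fluorescence.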

[18] = molecular target: Androgen receptor (Homo sapiens) (UniProt P10275); experiment: qHTS assay to identify small molecule agonists of the androgen receptor (AR) signaling pathway in the presence of an antagonist (AID 1259381; calls by dose curve; note: nearly all actives have a fitted effect of over 15% in size)
Method in brief: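 Cells are MDA-kb2 (human breast carcinoma, MMTV-luc, AR/GR responsive). Nilutamide is present at 3.0uM final throughout; compounds are added at 15 concentrations and incubated 16hr at 37C before ONE-Glo luminescence detection.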

[19] = qHTS assay to identify small molecule antagonists of the estrogen receptor beta (ER-beta) signaling pathway - cell viability counter screen (AID 1259382);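 note: HEK293T cells carrying ER-beta-UAS-bla reporter stimulated with estradiol; series mostly up to about 92 µM; nearly all actives have a fitted effect of over 55% in size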
Method in brief: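 Following a 6 hr plating period, HEK293T cells carrying a UAS-driven beta-lactamase reporter under ER-beta control received compounds and 1nM E2 (final). After 16 hr at 37C and 2 hr substrate loading, CellTiter-Glo luminescence indicated viability.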

Thyrotropin receptor (Homo sapiens), sequence (P16473 whole entry, looked up): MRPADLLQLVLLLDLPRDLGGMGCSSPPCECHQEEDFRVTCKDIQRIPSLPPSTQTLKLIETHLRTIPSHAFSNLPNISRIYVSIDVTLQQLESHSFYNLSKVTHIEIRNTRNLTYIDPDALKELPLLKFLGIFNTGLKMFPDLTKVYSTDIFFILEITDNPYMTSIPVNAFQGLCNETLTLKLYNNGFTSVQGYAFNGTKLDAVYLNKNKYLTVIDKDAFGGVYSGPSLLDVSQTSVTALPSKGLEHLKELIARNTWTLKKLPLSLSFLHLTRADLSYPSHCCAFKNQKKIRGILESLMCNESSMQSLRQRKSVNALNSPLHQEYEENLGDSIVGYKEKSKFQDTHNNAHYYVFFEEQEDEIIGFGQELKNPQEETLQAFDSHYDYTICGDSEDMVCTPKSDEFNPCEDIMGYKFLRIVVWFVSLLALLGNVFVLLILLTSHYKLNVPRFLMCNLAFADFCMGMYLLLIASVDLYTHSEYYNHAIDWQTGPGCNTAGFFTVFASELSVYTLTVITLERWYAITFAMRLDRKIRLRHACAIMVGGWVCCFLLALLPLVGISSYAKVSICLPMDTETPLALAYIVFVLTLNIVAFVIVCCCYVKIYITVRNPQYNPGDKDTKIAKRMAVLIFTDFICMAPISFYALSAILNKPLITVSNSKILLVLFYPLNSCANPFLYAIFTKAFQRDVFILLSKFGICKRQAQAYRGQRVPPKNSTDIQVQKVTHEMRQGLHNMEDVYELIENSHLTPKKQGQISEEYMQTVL
Estrogen receptor beta (Homo sapiens), sequence (Q92731 whole entry, looked up): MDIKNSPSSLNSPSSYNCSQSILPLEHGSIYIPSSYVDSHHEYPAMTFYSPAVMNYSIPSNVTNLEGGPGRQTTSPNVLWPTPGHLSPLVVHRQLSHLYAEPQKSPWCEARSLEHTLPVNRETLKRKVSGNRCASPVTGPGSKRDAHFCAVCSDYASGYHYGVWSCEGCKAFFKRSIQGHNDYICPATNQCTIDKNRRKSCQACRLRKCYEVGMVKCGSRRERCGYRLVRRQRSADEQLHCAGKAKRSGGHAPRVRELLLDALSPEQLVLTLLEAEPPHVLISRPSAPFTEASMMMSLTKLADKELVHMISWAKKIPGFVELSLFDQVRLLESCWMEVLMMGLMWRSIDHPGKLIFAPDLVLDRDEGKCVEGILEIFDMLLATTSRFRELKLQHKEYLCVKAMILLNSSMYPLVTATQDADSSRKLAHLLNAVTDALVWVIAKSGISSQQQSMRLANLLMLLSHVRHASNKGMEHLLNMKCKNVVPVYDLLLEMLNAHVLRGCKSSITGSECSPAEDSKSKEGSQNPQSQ
Estrogen receptor (Homo sapiens), sequence (P03372 whole entry, looked up): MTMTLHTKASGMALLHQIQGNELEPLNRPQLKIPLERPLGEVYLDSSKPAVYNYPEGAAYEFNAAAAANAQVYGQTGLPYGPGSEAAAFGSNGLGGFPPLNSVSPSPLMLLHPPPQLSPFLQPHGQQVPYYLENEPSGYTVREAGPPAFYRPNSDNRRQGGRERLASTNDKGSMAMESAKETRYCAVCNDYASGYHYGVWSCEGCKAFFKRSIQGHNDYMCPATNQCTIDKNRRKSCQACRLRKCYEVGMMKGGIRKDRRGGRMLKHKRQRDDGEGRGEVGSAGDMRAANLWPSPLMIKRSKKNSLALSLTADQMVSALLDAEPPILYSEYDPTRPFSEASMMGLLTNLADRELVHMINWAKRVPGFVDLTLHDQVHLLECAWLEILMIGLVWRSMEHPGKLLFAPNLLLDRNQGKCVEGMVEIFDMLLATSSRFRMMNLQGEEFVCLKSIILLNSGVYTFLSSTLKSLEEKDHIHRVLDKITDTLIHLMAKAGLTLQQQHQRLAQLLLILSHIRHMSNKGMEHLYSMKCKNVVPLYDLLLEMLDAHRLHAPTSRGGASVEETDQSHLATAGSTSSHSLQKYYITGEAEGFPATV
Thyrotropin-releasing hormone receptor (Homo sapiens), sequence (P34981 whole entry, looked up): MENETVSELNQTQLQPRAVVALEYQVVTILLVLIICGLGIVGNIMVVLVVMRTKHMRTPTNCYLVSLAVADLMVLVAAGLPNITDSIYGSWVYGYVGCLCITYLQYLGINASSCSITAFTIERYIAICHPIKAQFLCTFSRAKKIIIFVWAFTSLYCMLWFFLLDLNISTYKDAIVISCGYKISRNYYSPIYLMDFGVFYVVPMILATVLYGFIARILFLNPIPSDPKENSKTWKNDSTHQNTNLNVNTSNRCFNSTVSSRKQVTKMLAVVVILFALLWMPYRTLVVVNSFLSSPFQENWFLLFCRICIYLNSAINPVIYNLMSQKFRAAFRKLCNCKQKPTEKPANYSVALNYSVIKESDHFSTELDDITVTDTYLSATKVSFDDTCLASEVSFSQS
Androgen receptor (Homo sapiens), sequence (P10275 whole entry, looked up): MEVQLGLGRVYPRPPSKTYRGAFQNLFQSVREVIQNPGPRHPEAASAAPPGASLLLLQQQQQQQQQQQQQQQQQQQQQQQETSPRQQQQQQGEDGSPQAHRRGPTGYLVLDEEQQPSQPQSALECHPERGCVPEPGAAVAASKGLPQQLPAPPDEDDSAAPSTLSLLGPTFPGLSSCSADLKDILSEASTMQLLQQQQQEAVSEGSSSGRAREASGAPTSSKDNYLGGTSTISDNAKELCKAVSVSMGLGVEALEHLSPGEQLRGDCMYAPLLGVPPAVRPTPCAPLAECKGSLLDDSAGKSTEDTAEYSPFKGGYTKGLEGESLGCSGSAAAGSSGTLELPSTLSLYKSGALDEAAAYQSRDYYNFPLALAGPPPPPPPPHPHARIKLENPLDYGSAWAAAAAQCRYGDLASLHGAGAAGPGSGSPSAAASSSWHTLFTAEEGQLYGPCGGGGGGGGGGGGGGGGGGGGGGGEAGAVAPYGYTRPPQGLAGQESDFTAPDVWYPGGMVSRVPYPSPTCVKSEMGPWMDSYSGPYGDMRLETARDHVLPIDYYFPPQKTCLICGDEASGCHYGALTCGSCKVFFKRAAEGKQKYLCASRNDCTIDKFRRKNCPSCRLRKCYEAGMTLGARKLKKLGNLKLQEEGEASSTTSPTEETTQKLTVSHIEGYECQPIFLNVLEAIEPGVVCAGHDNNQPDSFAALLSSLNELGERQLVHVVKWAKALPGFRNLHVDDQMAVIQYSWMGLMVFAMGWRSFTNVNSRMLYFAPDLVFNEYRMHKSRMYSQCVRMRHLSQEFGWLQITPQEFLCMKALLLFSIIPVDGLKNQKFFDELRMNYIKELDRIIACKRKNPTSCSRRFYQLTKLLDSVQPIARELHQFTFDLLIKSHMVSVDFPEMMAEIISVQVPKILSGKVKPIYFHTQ
Progesterone receptor (Homo sapiens), sequence (P06401 whole entry, looked up): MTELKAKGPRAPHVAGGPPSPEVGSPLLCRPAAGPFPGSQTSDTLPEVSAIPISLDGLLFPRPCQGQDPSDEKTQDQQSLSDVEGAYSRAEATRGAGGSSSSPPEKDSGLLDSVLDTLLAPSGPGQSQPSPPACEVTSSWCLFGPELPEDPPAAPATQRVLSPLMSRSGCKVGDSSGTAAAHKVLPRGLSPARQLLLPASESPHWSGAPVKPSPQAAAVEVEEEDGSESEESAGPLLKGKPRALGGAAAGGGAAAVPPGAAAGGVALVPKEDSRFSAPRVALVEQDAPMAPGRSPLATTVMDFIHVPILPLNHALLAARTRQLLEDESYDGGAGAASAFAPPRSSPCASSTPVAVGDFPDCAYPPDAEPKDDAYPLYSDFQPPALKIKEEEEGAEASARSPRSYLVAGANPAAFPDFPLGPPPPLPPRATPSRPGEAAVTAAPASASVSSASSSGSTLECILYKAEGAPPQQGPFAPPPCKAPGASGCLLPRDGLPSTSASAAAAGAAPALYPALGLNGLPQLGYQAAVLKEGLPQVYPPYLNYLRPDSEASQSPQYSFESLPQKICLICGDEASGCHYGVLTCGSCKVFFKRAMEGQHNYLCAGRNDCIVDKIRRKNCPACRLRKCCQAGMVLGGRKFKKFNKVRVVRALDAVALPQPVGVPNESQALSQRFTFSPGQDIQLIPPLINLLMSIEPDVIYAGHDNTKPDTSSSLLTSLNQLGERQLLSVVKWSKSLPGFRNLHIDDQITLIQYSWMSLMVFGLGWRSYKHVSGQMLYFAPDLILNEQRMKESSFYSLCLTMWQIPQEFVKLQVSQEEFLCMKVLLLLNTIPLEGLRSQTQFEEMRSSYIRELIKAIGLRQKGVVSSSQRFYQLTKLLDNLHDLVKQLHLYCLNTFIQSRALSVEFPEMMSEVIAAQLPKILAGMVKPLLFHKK

Structure (SMILES)	Potency [1]	Potency [2]	Potency [3]	Potency [4]	Potency [5]	Potency [6]	Potency [7]	Potency [8]	outcome [9]	outcome [10]	outcome [11]	outcome [12]	Potency [13]	Potency [14]	outcome [15]	Potency [16]	Potency [17]	Potency [18]	Potency [19]
O=C(O)CCc1nc2ccccc2[nH]1	inactive	inactive	inactive	inactive	inactive	inactive	inactive	inactive	inactive	inactive	inactive	inactive							
CCC(C)C1N=C(C)C(C)S1 (stereo not drawn)	inactive	inactive	inactive				inactive	inactive	inactive	inactive	inactive	inactive	inactive	inactive	inactive	inactive	inactive		
C1=COCCC1	inactive	inactive		inactive	inactive	inactive	inactive		inactive	inactive	inactive	inactive					inactive		
CCOc1cc(OCC)c(C(C)=O)cc1OCC				inactive	inactive		inactive	inactive	inactive	inactive	inactive	inactive	inactive	inactive	inactive	inactive	21.3 µM (active)	inactive	inactive
COc1ccc(/C=C/c2cc(OC)cc(=O)o2)cc1	inactive	inactive	inactive	inactive	inactive	inactive			inactive	inactive	inactive	inactive		inactive			inactive		inactive
Cc1cccc(C)c1NC(=O)CN1CCCC1	inactive	inactive	inactive				inactive	inactive	inactive	inactive	inactive			inactive	inactive	inactive	inactive		inactive
CCOCCn1c(N2CCCN(C)CC2)nc2ccccc21		inactive	inactive		inactive		inactive	inactive	inactive	inactive	inactive	inactive	inactive	inactive			inactive	inactive	inactive
CS(C)=O	68.6 µM (active)	inactive	inactive		inactive	inactive	inactive	inactive	inactive	inactive	inactive				inactive	inactive	inactive		inactive
CC(C)(C(=O)O)c1ccc(C(O)CCCN2CCC(C(O)(c3ccccc3)c3ccccc3)CC2)cc1 (stereo not drawn)	inactive	inactive		inactive		inactive	inactive	inactive	inactive	inactive	inactive	inactive		inactive	inactive		inactive		inactive
c1ccc(CCNc2nc(-c3ccccc3)cs2)cc1	inactive	inactive		0.944 µM (active)	inactive			inactive	inactive	inactive	inactive	inactive		inactive	inactive	inactive	inactive		
Cc1c(Nc2ncccc2C(=O)O)cccc1C(F)(F)F	inactive	inactive	8.41 µM (active)						inactive	inactive	inactive	inactive			inactive	inactive	inactive		
C/C(=C\C(C)CC(C)CC(C)C)C1CC(=O)OC1=O (stereo not drawn)	inactive	inactive		inactive	inactive				inactive	inactive	inactive	inactive	inactive		inactive	inactive	inactive		inactive
CC/C=C/CCO	inactive	inactive	inactive		inactive	inactive	31.2 µM (active)	19.7 µM (active)	inactive	inactive	inactive	inactive		inactive			inactive		inactive
O=C(c1ccco1)N1CCNCC1	inactive	inactive		inactive		inactive	inactive	inactive	inactive	inactive	inactive	inactive	inactive	inactive	inactive	inactive	inactive	inactive	inactive
CCOc1ccccc1O	inactive	inactive	inactive		inactive		inactive	inactive	inactive	inactive	inactive	inactive		inactive	inactive	inactive	inactive		inactive
FC1(F)C(F)(F)C(F)(F)C2(F)C(F)(C1(F)F)C(F)(F)C(F)(F)C1(F)C(F)(F)C(F)(F)C(F)(F)C(F)(F)C12F (stereo not drawn)	inactive	inactive	inactive		inactive	inactive	inactive	inactive	inactive	inactive	inactive		inactive	inactive	inactive	inactive	inactive		inactive
O=c1[nH][nH]c2ccccc12	inactive	inactive		inactive	inactive		inactive	inactive	inactive	inactive	inactive	inactive		inactive	inactive	inactive	inactive	inactive	
COc1ccc(CN(CCN(C)C)c2ncccn2)cc1	inactive	inactive	inactive			inactive	inactive	inactive	inactive	inactive	inactive	inactive		inactive	inactive		inactive		inactive
Clc1ccccc1-c1nc(-c2ccncc2)no1	inactive	inactive			inactive	26.6 µM (active)			inactive	inactive	inactive	inactive			inactive		inactive		inactive
